Assay results: PubChem BioAssay AID686970 (National Center for Advancing Translational Sciences (NCATS), 2013)
The whole screen tested about 360,000 compounds, of which about 6,000 (1.7%) were called active. Where a call stands in place of a potency, no number is given. Inconclusive results (about 8%) are left out. This excerpt belongs to a sample that is enriched for actives. Values without a mark were called inactive. Calls follow the shape of the dose curve; as a rule, active = well fitted cell-killing curve with a large enough effect; inconclusive = small, poorly fitted or top-dose-only effect, or effect the other way; inactive = flat fitted curve, though single readings scatter.

assay: qHTS for induction of synthetic lethality in tumor cells producing 2HG: qHTS for the HT-1080-NT fibrosarcoma cell line; details: HT-1080-NT fibrosarcoma viability, CellTiter-Glo ATP luminescence, 48 h; series mostly up to 46.1 µM;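 also: NT is the 2HG producing partner of a matched IDH1 knockdown line; nearly all actives have a fitted effect of over 55% in size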
Outline: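 Compounds were tested in concentration-response format on HT-1080-NT cells for 48 hours at 37 degrees C. Cell viability came from CellTiter-Glo luminescence; curves were classified by r2, response magnitude and activity.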
Potency is read from the fitted curve at half-maximal effect.

| Structure (SMILES) | Potency | activity, negative = less viability |
| --- | --- | --- |
| Cc1ccc(-n2c(SCC(=O)NCCC3=CCCCC3)nc3n[nH]c(C)c3c2=N)cc1Cl | 23.1 µM (active) |  |
| CCOC(=O)[C@]12CCC=C1N(Cc1ccco1)C(=O)[C@H](CC(=O)N1CCSCC1)C2 | inactive |  |
| O=C(O)c1ccccc1Cc1ccc(F)c2ccccc12 | inactive |  |
| C[C@@H]1CN([C@@H](C)CO)C(=O)c2cc(Br)cnc2O[C@@H]1CN(C)C(=O)C1CCCCC1 | inactive |  |
| COC(=O)C[C@H]1C=C[C@@H](NS(=O)(=O)c2ccc(C)cc2)[C@@H](CO)O1 | inactive |  |
| CCc1oc(-c2ccc(OC)cc2)c(C(=O)OCCCCCO)c1C(C)OCCO (stereo unspecified) | inactive |  |
| COc1ccc2c(CC(=O)N3CCc4cc(OC)c(OC)cc4C3)coc2c1 | inactive |  |
| Nc1nc(Nc2ccccc2F)nc(NC2CCCCC2)c1[N+](=O)[O-] | 16.4 µM (active) |  |
| Cc1ccccc1S(=O)(=O)NC(=O)C1(C)CCN1C(=O)C1(c2ccc(Cl)cc2)CC1 (stereo unspecified) | inactive |  |
| Cc1cc(NC(=O)CCN2CCN(Cc3ccccc3)CC2)ccc1Br | 20.6 µM (active) |  |
| CCCCC[C@H](C)N1C[C@@H](COCc2ccccc2)Oc2cc(N3CCC[C@@H]3CO)ccc2S1(=O)=O | inactive |  |
| O=[N+]([O-])c1ccc(Oc2ccc(F)cc2Br)c2ccncc12 | 16.4 µM (active) |  |
| CC1(c2ccccc2)NC(=O)N(CC(=O)Nc2cc(Cl)ccc2N2CCOCC2)C1=O (stereo unspecified) | inactive |  |
| COCC1CCCCN1C(=O)c1cc(COc2ccc(C)c(C)c2)on1 (stereo unspecified) | inactive |  |
| O=C(NCc1cccnc1)c1cc(C2CCCN(C(=O)C3CCCCC3)C2)on1 (stereo unspecified) | inactive |  |
| COc1ccccc1NC1=NC(c2ccc(Cl)cc2)N=C(N)N1 (stereo unspecified) | 10 µM (active) |  |
| CCC1CCCCN1CCCNC(=O)C1CCC(Cn2c(=O)[nH]c3ccccc3c2=O)CC1 (stereo unspecified) | inactive |  |
| CC1(C)NC(=O)N(CC(=O)Nc2ccc(-c3ccccc3)cc2)C1=O | inactive |  |
| Clc1ccc2nc(-c3ccccc3)nc(C(Cl)Cl)c2c1 | 4.61 µM (active) |  |
| C[C@H]1CN(c2ccc(Br)cc2)C(=O)[C@@H]1CC(=O)Nc1ccc(Br)cc1 | inactive |  |
| CC(O)(c1cccc(F)c1)c1nc(-c2ccc3c(c2)OCO3)cs1 (stereo unspecified) | inactive |  |
| CN(C)CCN(C(=O)CN1C(=O)c2ccccc2C1=O)c1nc2cc3c(cc2s1)OCCO3 | inactive |  |
| CCc1noc(C)c1C(=O)OCC(=O)c1ccc(NC(=O)CC(C)C)cc1 | inactive |  |
| Cc1ccc(S(=O)(=O)/N=C2\C=C(NS(=O)(=O)c3ccc(C)cc3)C(=O)c3ccccc32)cc1 | inactive |  |

| Structure (SMILES) | Potency | activity, negative = less viability |
| --- | --- | --- |
| CCOC(=O)N1CCN(S(=O)(=O)c2ccc(OC)cc2)CC1 | inactive |  |
| Cc1ccc2nc(N(CCN(C)C)C(=O)C3=COCCO3)sc2c1 | inactive |  |
| COc1ccc(C(O)c2nc(-c3ccc4c(c3)OCO4)cs2)cc1 (stereo unspecified) | inactive |  |
| N#Cc1cccc(NC(=O)COC(=O)c2ccccc2C(=O)c2ccc(Cl)c([N+](=O)[O-])c2)c1 | 7.31 µM (active) |  |
| Cc1nn(C)c(C)c1NS(=O)(=O)c1ccc(OC(F)(F)F)cc1 | inactive |  |
| OC[C@@H]1CN(Cc2ccc(-c3ccccc3)cc2)C[C@H](n2cnc3c(NC4CCCC4)ncnc32)O1 | 9.2 µM (active) |  |
| COc1cc(C(O)c2nc(-c3cnn(C)c3)cs2)ccc1F (stereo unspecified) | inactive |  |
| COc1ccccc1CNC(=O)c1cc(=O)c2ccccc2o1 | inactive |  |
| N/C(=N/O)c1cccn1Cc1ccccc1[N+](=O)[O-] | inactive |  |
| COc1ccccc1-c1cc(NC(C)=O)c2ncc(-c3ccc(F)cc3)n2c1 | inactive |  |
| COc1cc2c(cc1OC)CN(C(=O)c1cc(=O)c3ccccc3o1)CC2 | 5.8 µM (active) |  |
| CCOC(=O)[C@H]1Nc2ccc(Cl)cc2[C@@H]2[C@H]1C1CC(c3ccccc31)N2C(=O)OCc1ccccc1 (stereo partly specified) | inactive |  |
| CC(=O)Nc1ccc(Nc2c([N+](=O)[O-])cc(S(C)(=O)=O)cc2[N+](=O)[O-])cc1 | inactive |  |
| Cc1cc(Br)cn2c(Cc3ccccc3C(F)(F)F)c(-c3ccc(Cl)cc3)nc12 | inactive |  |
| CNC(=O)C[C@H]1C(=O)N(Cc2ccccc2)C[C@@H]1CSC | inactive |  |
| Cc1ccc(Oc2cnn(-c3ccccc3)c(=O)c2Br)cc1 | inactive |  |
| O=C(c1cccc([N+](=O)[O-])c1)N1CCN(Cc2ccccc2)CC1 | inactive |  |
| CS(=O)(=O)N(CC(O)Cn1c2ccccc2c2ccccc21)c1cccc2ccccc12 (stereo unspecified) | 18.4 µM (active) |  |
| CNc1cc(-c2c(OC)cccc2OC)ncn1 | inactive |  |
| CC(C)(C(=O)NO)c1ccccc1 | inactive |  |
| CCCCc1nnc(NC(=O)CS(=O)(=O)Cc2ccccc2)s1 | inactive |  |
| CCc1nnc(NC(=O)c2cc(S(=O)(=O)N3CCCCC3)ccc2C)s1 | inactive |  |
| COc1cc(C=C(OC(C)=O)c2ccc3c(c2)OCO3)cc(OC)c1OC | inactive |  |
| CC(=O)NC(c1ccccc1)c1nc(-c2ccccc2C)cs1 (stereo unspecified) | inactive |  |

| Structure (SMILES) | Potency | activity, negative = less viability |
| --- | --- | --- |
| O=C1NC[C@H](CCCCN2C[C@H](Cc3ccc(O)cc3)N(CC3CCCCC3)C(=O)C2=O)N(CCc2ccccc2)C1=O | inactive |  |
| Cn1cccc1/C=N/NC(=O)c1ccc(OC(F)(F)C(F)F)cc1 | inactive |  |
| O=C(N/N=C/c1ccc(Cl)cc1)c1nc2ccc([N+](=O)[O-])cc2c(=O)[nH]1 | inactive |  |
| COc1cc(/C=N/NC(=O)c2cc(-c3ccccc3C)nc3ccccc23)cc(OC)c1O | inactive |  |
| O=C(c1ccc(Oc2ccc(Cl)cc2)c([N+](=O)[O-])c1)N1CCCC1 | inactive |  |
| O=C(NC1CCCCC1)c1ccc(-c2ccc(Cl)cc2)o1 | 18.4 µM (active) |  |
| COc1cccc(NC(=O)C2(C)CCN2Cc2ccccc2Cl)c1 (stereo unspecified) | inactive |  |
| CCCCOC(=O)Nc1nccs1 | inactive |  |
| O=C(NCCc1ccccc1)C1CCN(S(=O)(=O)c2ccc(Br)s2)CC1 | inactive |  |
| COc1ccc(Cn2c(=O)[nH]c3cc(C(=O)N4CCN(C(=O)c5ccco5)CC4)ccc3c2=O)cc1 | inactive |  |
| COc1ccccc1NC(=O)N(O)C1(C#N)CCCCC1 | inactive |  |
| CCc1nc2c(OCCc3cccc(OC)c3)cccn2c1N(C)C(=O)c1ccc(C)cc1 | inactive |  |
| CN1OC[C@@H]2CN(S(=O)(=O)c3cccc4ccccc34)[C@H](c3ccc(N4CCCCC4)cc3)C[C@@H]21 | inactive |  |
| CCC(c1nc2ccccc2[nH]1)n1c(=O)c(-c2cccs2)nc2ccccc21 (stereo unspecified) | inactive |  |
| CCc1nc2ccc(C(=O)NCCNC(C)=O)cn2c1N(CC)Cc1cccc(Br)c1 | inactive |  |
| Cc1ccc(CNC(=O)CCNC(=O)Cn2ccc3ccccc3c2=O)cc1 | inactive |  |
| CN(C)CCCN(C(=O)c1ccc(S(=O)(=O)N2CCCCCC2)cc1)c1nc2ccc(Br)cc2s1 | 18.4 µM (active) |  |
| CCN(CC)CCCSc1nc2ccccc2s1 | inactive |  |
| CN(C)CCOCCOc1ccc(Cl)c2ccccc12 | 18.4 µM (active) |  |
| CCCCC(=O)Nc1ccc(C(=O)Nc2cc(C(F)(F)F)ccc2Cl)cc1 | 16.4 µM (active) |  |
| CCCNC(=O)C[C@@H]1CC[C@@H]2[C@H](COC[C@H](O)CN2C(=O)c2cc(Cl)cc(Cl)c2)O1 | inactive |  |
| COc1ccccc1NC(=O)COc1ccc(C(=O)OCC(=O)N(C(C)C)C(C)C)cc1OC | inactive |  |
| CC(C)CN1CCC1(C)C(=O)Nc1ccc(OC(F)F)cc1 (stereo unspecified) | inactive |  |
| O=C(Nc1ccc(F)cc1)C1CCN(C(=O)c2ccc([N+](=O)[O-])cc2)CC1 | inactive |  |

| Structure (SMILES) | Potency | activity, negative = less viability |
| --- | --- | --- |
| COc1ccc(NC(=O)N(C)C[C@@H]2OCc3cn(nn3)CCCC(=O)N([C@H](C)CO)C[C@H]2C)c(OC)c1 | inactive |  |
| Cc1noc(C)c1-c1ccc(C(=O)NCc2ccncc2)c2occc12 | inactive |  |
| COc1ccc(S(=O)(=O)N2CCC(C(=O)NCCC(=O)NCCc3cccc(F)c3)CC2)cc1 | inactive |  |
| CC(=O)Nc1ccc2nc(NC(=O)CS(=O)(=O)c3ccc(F)cc3)sc2c1 | inactive |  |
| CN1C[C@@H](CO)O[C@@H](n2cnc3c(N4CCN(CCO)CC4)ncnc32)C1 | inactive |  |
| CN(NC(=O)c1ccccc1F)c1nc(C(F)(F)F)nc2ccccc12 | 0.291 µM (active) |  |
| CCCCNC(=O)CSc1nc2n[nH]c(C)c2c(=N)n1-c1cccc(Cl)c1C |  | 1.53% [at 9.24 µM] |
| CC(C)CCNC(=O)c1[nH]c(C(F)(F)F)nc1-c1ccccc1 | inactive |  |
| CCc1nc(C)cn1S(=O)(=O)c1cc(OC)c(C)cc1C | inactive |  |
| COc1ccc(CNC(=O)c2ccc(-c3cccnc3)c3ccoc23)cc1OC | inactive |  |
| Cc1cccc(C(=O)C(O)(c2ccccc2)C2CCCCC2=O)c1 (stereo unspecified) | inactive |  |
| CCn1cc(CN2CCC(C(=O)Nc3cccc(-c4cccc(Cl)c4)c3)CC2)cn1 | 14.6 µM (active) |  |
| CCNC(=O)c1cc2c(c(-c3cccc(-c4cncnc4)c3)n1)[C@H](CCO)N(C(C)=O)C2 | inactive |  |
| Cc1cccc2cc3c(N)c(C(=O)N4CCCc5ccccc54)sc3nc12 | 3.26 µM (active) |  |
| COC(=O)c1ccc2nc(-c3ccc(Cl)cc3)c(Cc3cccc(F)c3)n2c1 | inactive |  |
| CC(=O)Nc1cc(-c2cccc(CO)c2)cn2c(-c3cccc(C(F)(F)F)c3)cnc12 | inactive |  |
| CCOC(=O)C1=CC[C@@H](c2ccccc2)N(S(=O)(=O)c2ccc(C)cc2)[C@H]1c1ccc(CC)cc1 | inactive |  |
| Cc1cccc(CNC(=O)c2sc(=O)n(Cc3ccccc3C)c2C)c1 | inactive |  |
| Cc1ccc(NC(=S)NCCc2ccc(Cl)cc2)c(C)c1 | inactive |  |
| Cc1ccc(-c2nn(-c3ccccc3)cc2C(=O)Nc2cccc(S(=O)(=O)N3CCOCC3)c2)cc1 | inactive |  |
| Cc1ccc(S(=O)(=O)N2CCN(c3ncnc4ccccc34)CC2)cc1 | inactive |  |
| Fc1ccc2[nH]c3c(N4CCN(Cc5ccc6c(c5)OCO6)CC4)ncnc3c2c1 | 23.1 µM (active) |  |
| Clc1cc(-c2ccc(/C=N/n3cnnc3)o2)ccc1Br | inactive |  |
| CCc1c(N=O)c(-c2ccccc2)n(O)[n+]1[O-] | inactive |  |
